Laboratory results from PubChem BioAssay AID934 (National Center for Advancing Translational Sciences (NCATS), 2007).
Records with an inconclusive call do not appear. Entries that show only a call come without a potency. The source made the active and inactive calls. Calls follow the shape of the dose curve; as a rule, active = well fitted activation curve with a large enough effect; inconclusive = small, poorly fitted or top-dose-only effect; inactive = flat fitted curve, though single readings scatter.

Test: Parental Cell Counter Screen for Stat Signaling Pathway Assay
Settings: ME-180 (cervical carcinoma) parental cells, blue fluorescence artefact counter-screen; series mostly up to 38.3 µM
Description: NIH Molecular Libraries Screening Centers Network [MLSCN] NIH Chemical Genomics Center [NCGC] MLSCN Grant: None NCGC Assay Overview: This assay is a counter screen for the Stat signaling pathway assay (PubChem AID 446). The Stat assay is cell-based and measures Interleukin 6 (IL-6) mediated modulation of a beta-lactamase reporter gene controlled by a STAT inducible element (SIE-bla cells, Invitrogen). IL-6 is a cytokine that signals via the JAK/STAT pathway and is implicated in cancer and inflammation. […] Compounds active in the parental ME-180 cells are likely fluorescent.
NCGC Assay Protocol Summary: Cells were trypsinized, washed in assay medium (AM, OPTI MEM with 0.5% fetal bovine serum, 0.1 mM nonessential amino acids, 1 mM sodium pyruvate, 10mM HEPES pH 7.3, 100U/ml penicillin, and 100 ug/ml streptomycin) and suspended at […] in AM. Approximately 2500 cells in 5 uL/well was dispensed into 1536-well plates and the cells were incubated overnight at 37 C. 23 nL of compound were delivered by a pin tool and 1 uL of IL-6 (40 pM final concentration in AM) was added. After plates were incubated at 37 C for 5 hrs, 1uL of detector mix (LiveBLAzerTM, Invitrogen) was added, the plates incubated at room temperature for 2.5 hrs, and fluorescence intensity at 460 and 530 nm emissions was measured at 405 nm excitation by an Envision (Perkin Elmer).
For CCC(=O)Oc1oc(-c2ccccc2)nc1C=Nc1ccccc1OC, the Potency was “inactive”.
In the case of COc1cc(-c2nn3c(COc4ccccc4)nnc3s2)cc(OC)c1OC, the Potency is reported as “inactive”.
For Cc1oc2cc(O)cc(C)c2c(=O)c1-c1cnn(-c2ccccc2)c1, the Potency was “inactive”.
For NCCSc1nc2ccccc2s1, the Potency was “inactive”.
For Cc1ccc(S(=O)(=O)N2CCN(c3nc(C)c4c(c3C#N)CC(C)(C)OC4)CC2)cc1, the Potency was “inactive”.
For OC[C@@H]1O[C@@H](n2cnc3c(SCc4ccccc4)ncnc32)[C@@H](O)[C@H]1O, the Potency was “inactive”.
With COc1cccc2c1C(=O)c1c(O)c3c(c(O)c1C2=O)C[C@@](O)(C(=O)CO)C[C@@H]3O[C@H]1C[C@H](N)[C@H](O)[C@H](C)O1 the Potency was “inactive”.
For Cc1ccc(S(=O)(=O)N2CCN(c3nc(C(C)C)c4c(c3C#N)CC(C)(C)OC4)CC2)cc1, the Potency was “inactive”.
For O=C(O)CCc1c2ccc(=O)c(O)c-2oc2c(O)c(O)ccc12, the Potency was “inactive”.
For COc1cc2nc(-c3ccccc3)nc(N3CCCC3)c2cc1OC, the Potency was “inactive”.
With Fc1ccc2[nH]c3c(N4CCN(Cc5ccc6c(c5)OCO6)CC4)ncnc3c2c1 the Potency was “inactive”.
In the case of Cn1c(N2CCN(c3ccccn3)CC2)nc2c1c(=O)n(Cc1ccc(Cl)cc1)c(=O)n2C, the Potency is reported as “inactive”.
For COc1c2c(nc3ccccc13)O[C@@H]([C@@](C)(O)CO)C2, the Potency was “inactive”.
With COc1ccc(C(=O)CCN(C)C)c2ccccc12 the Potency was “inactive”.
With C=CCNC(=O)C(C#N)c1nc2ccccc2nc1N1CCCCCC1 (stereo not drawn) the Potency was 15.8 µM (active).
With COc1cccc2c1C(=O)c1c(O)c3c(c(O)c1C2=O)C[C@](O)(C(=O)CO)C[C@H]3O[C@@H]1C[C@H](N)[C@H](O)[C@H](C)O1 the Potency was “inactive”.
In the case of CCOC(=O)CSc1nnc2n(Cc3ccccc3)c(=O)c3c4c(sc3n12)CCC4, the Potency is reported as “inactive”.
For CCCCCCc1cc2cc(-c3nnc(-c4ccccc4O)o3)c(=O)oc2cc1O, the Potency was 0.0126 µM (active).
With CC1CCN(c2oc(-c3ccccc3Cl)nc2C#N)CC1 the Potency was “inactive”.
With O=C(O)c1c(Br)c(Br)c(Br)c(Br)c1C1c2ccc(O)cc2Oc2cc(O)ccc21 the Potency was “inactive”.
With Cc1cc(=O)oc2c(CN3CCCCC3)c(O)c(Cl)cc12 the Potency was 10 µM (active).
For CC(C)C[C@H]1C(=O)N2CCC[C@H]2[C@]2(O)O[C@](NC(=O)[C@@H]3C=C4c5cccc6[nH]c(Br)c(c56)CC4N(C)C3)(C(C)C)C(=O)N12 (stereo partly drawn), the Potency was “inactive”.
In the case of COc1ccc2c(c1)c1c(C)c3cnccc3c(C)c1n2CCCN, the Potency is reported as 31.6 µM (active).
In the case of CC[C@@H]1CN2CCc3cc(OC)c(OC)cc3[C@H]2C[C@@H]1C[C@H]1NCCc2cc(OC)c(OC)cc21, the Potency is reported as “inactive”.
For COc1ccc2[nH]c3c(N4CCN(Cc5ccc6c(c5)OCO6)CC4)ncnc3c2c1, the Potency was “inactive”.
For Cc1ccccc1CNc1ncnc2c1ncn2[C@@H]1O[C@@H](CO)[C@H](O)[C@@H]1O, the Potency was “inactive”.
In the case of CC1CCN(CC[S-])CC1.O.O.[Cl][Pt], the Potency is reported as “inactive”.
With N/C(=N\O)c1cn([C@@H]2O[C@@H](CO)[C@H](O)[C@@H]2O)c2ncnc(NO)c12 the Potency was “inactive”.
For CCC(=O)Nc1nc(C)c(Oc2ccccc2)c(=O)[nH]1, the Potency was “inactive”.
In the case of O=C1Nc2ccc(I)cc2/C1=C/c1cc(Br)c(O)c(Br)c1, the Potency is reported as “inactive”.
With CCCCc1nc(NCCNC(=O)c2ccco2)c(C#N)c2c1CSC(C)(C)C2 the Potency was “inactive”.
For Nc1ncnc2c1ncn2[C@@H]1O[C@H](COP(=O)(O)O)[C@@H](O)[C@@H]1O, the Potency was “inactive”.
For CN1CCc2c(sc3ncn4nc(-c5ccccc5O)nc4c23)C1, the Potency was 31.6 µM (active).
